Bioassay records (PubChem)
Sampled rows, rich in hits. Any-hit rate of the full collection: about 5.2%.
SMARCA2 act – SMARCA2 (BRM) function activators, primary screen, cell-based, luminescence, high throughput; hit rate 1% among 370,000; activation, % at 9.1 µM; AID 652017, 2013; MG213 cells, MMTV-luciferase reporter, dexamethasone, overnight; in the data active means activation above about 7.8%;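 further: 0% = vehicle wells and 100% = reference activator wells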
Vif imaging – HIV Vif self-association inhibitors, primary screen, imaging, HEK293T, single point; hit rate 0.35% among 340,000; inhibition, % at 7.49 µM; HEK293T cells, Vif self-association by quenched fluorescence, 24 h; in the data active means inhibition above about 50%, passing the limit was not always enough
esBAF inh – Bmi1 luciferase reporter increase in mESCs, primary screen, esBAF inhibitor project, mouse ES cells, Bmi1 luciferase knock-in, single point | 24 h; 100% = twice the neutral-well signal | reporter increase, % at 12.5 µM | hit rate 2% among 350,000; in the data active means activation above about 40%;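 further: 0% = median of the plate's neutral control wells and 100% = double that signal; a rise in the Bmi1 reporter signal indicates esBAF inhibition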
NadD inh – inhibitors of S. aureus NadD, primary screen, biochemical, colorimetric, uHTS. Nicotinate-nucleotide adenylyltransferase NadD (Staphylococcus aureus N315). purified NadD enzyme, colorimetric absorbance read-out. inhibition, % at 20 µM. hit rate 0.78% among 360,000. AID 602399, 2012; in the data active means inhibition above about 26%
NR3A LBD binder – binders of NR3A ligand-binding domain, primary screen, biophysical, differential scanning fluorimetry, uHTS; Glutamate receptor ionotropic, NMDA 3A (GRIN3A) ligand-binding domain; NR3A LBD differential scanning fluorimetry, Tm shift; 0% = protein alone, 100% = glycine-bound protein; Tm shift relative to glycine control, % at 25 µM; hit rate 2.5% among 340,000; AID 1259313, 2017;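 active means melting temperature shift of at least 10% of the positive control shift, at one fixed dose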
SKN-1 block – suppressors of acrylamide-induced Pgst-4::GFP reporter in worms, primary screen, SKN-1 inhibitor project, whole organism, uHTS, GFP/RFP fluorescence ratio, strain VP596. C. elegans VP596 Pgst-4::GFP/RFP ratio, 24 h. inhibition, % at 21.8 µM. hit rate 0.49% among 360,000. AID 624304, 2012;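 active means interference check ratio from 0.5 to 1.5 plus GFP to RFP signal ratio inhibition reaching or exceeding a fixed threshold, cut at about 30% in these data, passing the limit was not always enough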
NadD inh conf – inhibitors of S. aureus NadD, confirmation, biochemical, colorimetric, single concentration; inhibition, % at 20 µM; hit rate 13% among 2,000; purified S. aureus NadD, colorimetric enzyme assay; shares compounds with NadD inh; AID 624309, 2012; in the data active means inhibition mostly above about 42%, no sharp cut-off; inactive means mostly below about 42%
Active calls of the source: *; nt = not tested or not shown.

SMILES	SMARCA2 act	Vif imaging	esBAF inh	NadD inh	NR3A LBD binder	SKN-1 block	others
COC(=O)[C@H]1[C@H](CO)[C@H]2Cn3c(ccc(-c4ccc(F)cc4)c3=O)[C@@H]1N2Cc1ccccc1	nt	nt	0	nt	nt	nt
CCN1[C@@H]2c3ccc(-c4cccc(C(=O)N(C)C)c4)c(=O)n3C[C@H]1[C@H](CO)[C@H]2C(=O)OC	nt	nt	-10	nt	nt	nt
CNC(C)Cc1ccccc1 (centres undefined)	2	-2	5	-2	-2	-11
O=C(O)[C@@H]1[C@@H](CO)[C@@H]2Cn3c(ccc(-c4cccc(F)c4)c3=O)[C@H]1N2CCc1ccccc1	nt	nt	-3	nt	nt	nt
O=C(O)C[C@@H]1CC[C@H]2NC[C@H](O)COC[C@@H]2O1	nt	nt	0	nt	nt	nt
COC1/C=C/C=C(\C)Cc2cc(O)c(Cl)c(c2)N(C)C(=O)CC(OC(=O)C(C)C)C2(C)OC2C(C)C2CC1(O)NC(=O)O2 (centres undefined)	-3	64*	nt	2	2	-3
C[C@@H]1CN([C@H](C)CO)C(=O)CCCn2cc(nn2)CO[C@@H]1CN(C)C(=O)Oc1ccc2ccccc2c1	nt	nt	2	nt	nt	nt
C=CCC1(CN2CCCCCC2=O)C(=O)NC(=O)NC1=O	3	2	-6	5	-1	2
CN1CCN(c2ccc(S(=O)(=O)C(F)(F)F)cc2[N+](=O)[O-])CC1	-4	-4	nt	-1	15*	3
CCN1CC2(COC(=O)c3ccccc3N)CCC(OC)C34C5CC6C(OC)CC(O)(C5C6OC)C(O)(C(OC)C23)C14 (centres undefined)	nt	0	-1	5	1	-17
CC(=O)c1ccc2c(c1)C1C(Cl)C(Sc3ccccc3[N+](=O)[O-])CC1C(c1ccccc1[N+](=O)[O-])N2 (centres undefined)	-3	-18	2	68*	-1	42*	NadD inh conf=25
O=C1NCN(c2ccccc2)C12CCN(C(c1cccc3ccccc13)c1nnnn1C1CCCCC1)CC2 (centres undefined)	-3	-3	6	30*	nt	-5	NadD inh conf=8
O=Cc1cn(Cc2c(F)cccc2Cl)nc1-c1ccccc1	4	-6	-11	-2	-1	5
O=C(Cc1ccncc1)N1CCCCN2[C@H](CO)[C@H](c3ccc(C#Cc4ccccc4F)cc3)[C@H]2C1	nt	nt	0	nt	nt	nt
COC(=O)[C@H]1[C@H](CO)[C@H]2Cn3c(ccc(-c4ccc(F)cc4)c3=O)[C@@H]1N2C(C)=O	nt	nt	-5	nt	nt	nt
O=C(NCCCN1CC1)Nc1cccc2ccccc12	-4	0	nt	34*	3	-14	NadD inh conf=11
CCCN1[C@@H]2c3cccc(=O)n3C[C@H]1[C@H](CO)[C@H]2C(=O)N(C)C	nt	nt	-2	nt	nt	nt
Cc1ccc(NC(=O)c2snnc2C)cc1Cl	4	-3	5	-4	0	8
Cc1ccccc1S(=O)(=O)N1[C@@H]2c3ccc(-c4cccnc4)c(=O)n3C[C@H]1[C@H](CO)[C@H]2C(=O)O	nt	nt	2	nt	nt	nt
C[C@]12CC[C@@H](O)CC1=CC(=O)C1C2CC[C@]2(C)C(=O)CCC12 (some centres undefined)	-1	7	nt	1	11*	-13
CC=Cc1ccc2n(c1=O)C[C@H]1[C@H](CO)[C@@H](C(=O)O)[C@@H]2N1S(=O)(=O)c1ccccc1F (mixture of isomers)	nt	nt	0	nt	nt	nt
CC(=O)c1ccc2c(c1)C1C(Cl)C(Sc3ccccc3[N+](=O)[O-])CC1C(c1ccccc1)N2 (centres undefined)	3	nt	nt	37*	-1	-4	NadD inh conf=20
O=c1[nH]c(O)c(N=Nc2cc([N+](=O)[O-])ccc2O)c(=O)[nH]1	3	6	nt	4	1	50*
c1ccc2c(c1)Sc1ccccc1N2CC1CN2CCC1CC2 (centres undefined)	-7	53*	7	5	0	8
C=C1C(=O)O[C@H]2C[C@@H](C)[C@@H]3C=CC(=O)[C@@]3(C)C[C@H]12	-8	nt	nt	nt	-6	nt
SMILES	SMARCA2 act	Vif imaging	esBAF inh	NadD inh	NR3A LBD binder	SKN-1 block	others
O=C(O)[C@@H]1[C@@H](CO)[C@@H]2Cn3c(ccc(-c4ccccc4)c3=O)[C@H]1N2C(=O)C1CCCCC1	nt	nt	3	nt	nt	nt
C[n+]1c(-c2ccccc2)cc(CCCCc2cc(-c3ccccc3)[n+](C)c(-c3ccccc3)c2)cc1-c1ccccc1	-2	-1	7	40*	-2	10	NadD inh conf=43
CCOc1cc(C2C(C#N)=C(N)Oc3c2c(=O)oc2ccccc32)ccc1OC(=O)c1cccs1 (centres undefined)	-1	-3	nt	31*	20*	7	NadD inh conf=23
Cc1cccc(C)c1-n1nnnc1C(CCc1ccccc1)N1CCC2(CC1)C(=O)NCN2c1ccccc1 (centres undefined)	4	-2	-14	41*	nt	1	NadD inh conf=10
O=C(N/N=C/c1c(O)n(CCC2=CCCCC2)c(=S)[nH]c1=O)c1ccccc1	3	3	nt	19	24*	2
COC1C(O)C(C)OC(OC2C(Oc3cccc4c(O)c5c(=O)oc6ccc(C)c7c(=O)oc(c34)c5c67)OC(C)C(O)C2O)C1O (centres undefined)	2	51*	-83	1	2	9
Cc1cc(N(CCCl)CCCl)ccc1C=NNC(=O)Cc1cc(=O)oc2cc(O)ccc12	-6	-2	-9	73*	11*	5	NadD inh conf=59*
O=C1NC(=O)N(CCc2ccc(F)cc2)C(=O)/C1=C\C=C\c1ccccc1	5	1	-1	36*	-3	-8
N#Cc1ccc2nc(-c3ccc(CN4CCC(n5c(=O)[nH]c6ccccc65)CC4)cc3)c(-c3ccccc3)nc2c1	-2	nt	nt	43*	nt	-4	NadD inh conf=26
COCCNC(=O)c1c(N)n(CCC(C)C)c2nc3ccccc3nc12	-4	2	nt	-6	-7	-3
CCCCn1c(O)c(C(C)=NCCc2c[nH]c3ccccc23)c(=O)[nH]c1=O	0	-9	nt	-6	-6	-3
O=C(Cc1ccccn1)N1CCCCN2[C@@H](CO)[C@@H](c3ccc(Br)cc3)[C@@H]2C1	nt	nt	-4	nt	nt	nt
COC(=O)[C@H]1[C@H](CO)[C@H]2Cn3c(ccc(-c4ccccc4)c3=O)[C@@H]1N2S(=O)(=O)c1ccccc1C	nt	nt	1	nt	nt	nt
CN1CC=C2C(C#N)=C(N)C(C#N)(C#N)C(c3ccncc3)C2C1 (centres undefined)	nt	13	-2	1	1	40*
